From PubChem BioAssay AID651616 (The Scripps Research Institute Molecular Screening Center, 2012)
In all, about 5,600 compounds went through this assay and about 4,400 (79%) were called active. The set was probably picked from earlier hits. A selection follows. Values without a mark were called inactive. Cut-off read from the data, not from the text of the source: active = inhibition above about 27%; inactive = the rest.

What follows are compounds tested against Fructose-bisphosphate aldolase (Mycobacterium tuberculosis (strain ATCC 25618 / H37Rv)) (UniProt P9WQA3) (assay: M. tuberculosis aldolase blockers, biochemical, fluorescence, strain H37Rv, confirmation (AID 651616;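 note: 0% = vehicle wells and 100% = reference inhibitor wells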)). Conditions: purified M. tuberculosis FBA, fluorescence read-out, at 1 µM, stronger effect = higher value.
Sequence of Fructose-bisphosphate aldolase (Mycobacterium tuberculosis (strain ATCC 25618 / H37Rv)) (P9WQA3 whole entry, looked up): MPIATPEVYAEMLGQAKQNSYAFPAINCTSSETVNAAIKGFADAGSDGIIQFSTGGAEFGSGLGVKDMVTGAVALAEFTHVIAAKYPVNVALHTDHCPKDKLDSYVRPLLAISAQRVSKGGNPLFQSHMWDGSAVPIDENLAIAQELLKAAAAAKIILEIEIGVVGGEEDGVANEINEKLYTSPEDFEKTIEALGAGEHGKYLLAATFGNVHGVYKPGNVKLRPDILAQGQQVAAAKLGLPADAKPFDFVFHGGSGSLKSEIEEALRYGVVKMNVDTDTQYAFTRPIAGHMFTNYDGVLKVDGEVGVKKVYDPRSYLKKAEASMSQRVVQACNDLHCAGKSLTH

Compound | inhibition
COCCCn1c(C(=O)NC2CCCCC2)cc2c(=O)n3cccc(C)c3nc21 | 66.3% (active)
CCN1CCc2c(C#N)c(NCc3ccccc3)nc(NCCO)c2C1 | 175% (active)
Cc1coc2c1c(C)cc1oc(=O)c(CC(=O)NCC(=O)N[C@H](C(=O)O)C(C)C)c(C)c12 | 52.1% (active)
C#Cc1cc(N2CCN(C(=O)c3ccoc3)CC2)n2nc(-c3cccc(Cl)c3)cc2n1 | 85.9% (active)
CN1CCN(CCCNC(=O)c2ccc(/C=C3\Oc4ccccc4N(Cc4ccc(Cl)cc4)C3=O)cc2)CC1 | -4.52%
O=C(NCc1cccc(Cl)c1)C1=CC=CN2CCS(=O)(=O)N=C12 | 11.8%
CC(C)n1c(-c2cccs2)nc2ccccc21 | 87% (active)
O=C(NCCCN1CCOCC1)c1cnn2c(-c3ccccc3)cc(-c3ccccc3)nc12 | 96.2% (active)
O=C(Nc1cccc2ccccc12)N1CCN(Cc2ccc3c(c2)OCO3)CC1 | 72.6% (active)
O=C(O)/C=C/c1cn(-c2ccccc2)nc1-c1cccs1 | 92.4% (active)
CC(C)Cn1c(N)c(C(=O)NCc2cccs2)c2nc3ccccc3nc21 | 41.1% (active)
Cc1ccc(C2Nc3ccccc3C(=O)N2CCN2CCNC2=O)cc1 (configuration not stated) | -6.16%
CNc1nc(-c2ccccc2)cc(-c2ccccc2)n1 | 76.6% (active)
COc1cc(C(F)(F)F)nc2c(Br)c(C(C)(C)C)nn12 | 66.4% (active)
CC(C)(C)OC(=O)NNc1c2ccccc2nc2ccccc12 | -3.52%
CCCN(C(=O)CSc1nnc(N)s1)c1c(N)n(Cc2ccccc2)c(=O)[nH]c1=O | 59.2% (active)
COc1cc(/C=C/c2ccc(/C=C/c3cc(OC)c(OC)c(OC)c3)cc2)cc(OC)c1OC | 27.4% (active)
C=CCc1c(C)nc2cc(-c3ccccc3)[nH]n2c1=O | 56.1% (active)
COc1ccc(-n2cc(CNC3CCOCC3)c(-c3cccc(F)c3)n2)cc1 | 18.8%
Cn1cccc1-c1nc2ccccc2n1C | 13.3%
O=C(Nc1ncc2c(n1)-c1ccccc1OC2)c1ccc(Cl)cc1 | 93.8% (active)
CC1(C)CC(=O)c2cc(OCC(=O)NCC3CCCO3)ccc2O1 (configuration not stated) | -1.83%
Cc1nc2c(-c3ccccc3)c(C)[nH]n2c(=O)c1Cl | 105% (active)
Cc1cc(=O)oc2c1ccc1ccccc12 | 88.8% (active)

Compound | inhibition
COc1ccc(-c2ccc(C(=O)NCCN3CCOCC3)c3occc23)c(C)c1 | 72% (active)
CCCc1cc(=O)oc2c(C)c(OCC(=O)N3CCC(C(=O)O)CC3)ccc12 | -5.02%
CCOc1ccc2nc(Nc3nc4ccc(NC(C)=O)cc4s3)sc2c1 | 19%
CC(C)CN1CCNC(=O)C1CC(=O)N(C)CC1CCOCC1 (configuration not stated) | 138% (active)
CCOc1c2ccc(C(=O)NCc3ccc4c(c3)OCO4)cc2nn1C | 107% (active)
CC(C)n1ncc2c(C(=O)NCc3ccccc3CN(C)C)cc(C3CC3)nc21 | 144% (active)
O=C(NCCN1CCOCC1)c1ccc2c(c1)N(Cc1ccc(Cl)cc1)CCS2 | 56.6% (active)
Cc1cc(=O)n2[nH]c(-c3cccc(Cl)c3)cc2n1 | 107% (active)
CCOC(=O)c1[nH]c2ccc(OC)cc2c1NC(=O)CCN1CCN(Cc2ccccc2)CC1 | 3.58%
COc1ccc2c(c1OC)C(=O)N(c1ncn[nH]1)C2 | 85.2% (active)
CCOC(=O)c1cc2cc(C)ccc2[nH]1 | 50.4% (active)
CC[C@@H]1Cc2cc(O)ccc2C2=C1c1ccc(O)cc1C[C@H]2CC | 109% (active)
Nc1ccccc1C(=O)NC1CCCCNC1=O (configuration not stated) | 151% (active)
O=C(Nc1nncs1)c1ccccc1NS(=O)(=O)c1cccs1 | 141% (active)
Cn1c(-c2ccco2)nc2cc3ccccc3cc21 | 46.4% (active)
CCCC/C=C/c1cccc2nncn12 | 68.8% (active)
COCc1cc(=O)oc2cc(NS(=O)(=O)c3ccc(C)cc3)ccc12 | 62.7% (active)
Cc1noc(C)c1COc1ccc2ccc(=O)oc2c1 | 55.1% (active)
CN(C)Cc1c(O)ccc2c(=O)c(-c3ccccc3Cl)coc12 | 9.64%
OC[C@@H]1CN(Cc2cccs2)C[C@H](n2cnc3c(Nc4ccccc4)ncnc32)O1 | 90.6% (active)
c1ccc(Cc2c(-c3ccco3)nc3c4ccccc4ccn23)cc1 | 137% (active)
COc1ccc(-c2oc3ncnc(NCCCO)c3c2-c2ccc(OC)cc2)cc1 | 51.9% (active)
Cc1ccc(C2Nc3cccc4cccc(c34)N2)cc1 | 177% (active)
